High-throughput results from PubChem.
Shown are actives, neighbours in structure and some others; about 3% of the full set was active somewhere.
DAGLB inh: blocks human DAGLB lipase activity; 340,000 tested, 0.059% active; Q8NCG7; AID 504411; inhibition, % at 5.17 µM; HEK293T DAGLB membrane lysate, EnzChek fluorogenic substrate; in the data active = inhibition above about 34%
Target sequence (Q8NCG7 whole entry, looked up): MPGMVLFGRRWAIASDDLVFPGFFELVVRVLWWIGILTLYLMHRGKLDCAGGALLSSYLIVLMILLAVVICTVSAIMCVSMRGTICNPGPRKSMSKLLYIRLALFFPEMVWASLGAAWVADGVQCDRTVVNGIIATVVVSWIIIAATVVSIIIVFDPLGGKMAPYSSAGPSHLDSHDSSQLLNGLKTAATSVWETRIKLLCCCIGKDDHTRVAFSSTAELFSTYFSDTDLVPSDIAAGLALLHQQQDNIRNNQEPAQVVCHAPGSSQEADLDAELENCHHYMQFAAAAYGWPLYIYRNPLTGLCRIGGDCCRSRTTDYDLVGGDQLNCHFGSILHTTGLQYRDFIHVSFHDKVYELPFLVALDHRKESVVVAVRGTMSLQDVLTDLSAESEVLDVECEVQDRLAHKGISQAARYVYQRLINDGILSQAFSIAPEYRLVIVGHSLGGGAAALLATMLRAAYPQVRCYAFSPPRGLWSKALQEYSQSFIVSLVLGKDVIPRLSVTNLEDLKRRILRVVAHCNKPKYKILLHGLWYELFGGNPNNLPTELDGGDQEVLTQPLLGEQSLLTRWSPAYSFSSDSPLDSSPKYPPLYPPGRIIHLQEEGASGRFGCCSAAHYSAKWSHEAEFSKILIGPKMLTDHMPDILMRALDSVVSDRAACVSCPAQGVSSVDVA
PAFAH1B3 FP inh: PAFAH1B3 (human) inhibition | Q15102 | recombinant PAFAH1B3, FP-rhodamine probe, fluorescence polarization | inhibition, % at 3.39 µM | 340,000 tested, 0.28% active | AID 492972;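 active = inhibition above the screen-wide average of all tested compounds plus 3 SD, cut at about 25% in these data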
PAFAH1B2 FP inh: blocks human PAF acetylhydrolase 1b catalytic subunit 2 | recombinant PAFAH1B2, FP-rhodamine activity probe, fluorescence polarization | inhibition, % at 3.39 µM | P68402 | 340,000 tested, 1.2% active;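 active = inhibition above the mean of all tested compounds plus 3 SD, cut at about 24% in these data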
ATG4B inhibitor: inhibitors of human ATG4B cysteine protease; Q9Y4P1; ATG4B cleavage of LC3-PLA2, NBD-HPC fluorescence, 1 h; inhibition, % at 8.33 µM; 340,000 tested, 0.51% active; in the data active = inhibition above about 40%
PAFAH2 FP inh: inhibitors of human PAFAH2; Q99487; recombinant PAFAH2, FP-rhodamine activity probe, fluorescence polarization; inhibition, % at 3.39 µM; 340,000 tested, 0.99% active; AID 492956;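 active = inhibition above the mean over all tested compounds plus 3 SD, cut at about 30% in these data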;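 note: inhibitors block probe labeling of enzyme so polarization drops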
pPAFAH FP inh: inhibitors of human plasma PAF acetylhydrolase (pPAFAH) | recombinant pPAFAH, FP-rhodamine probe fluorescence polarization | Q13093 | inhibition, % at 3.39 µM | AID 463082 | 330,000 tested, 1.5% active;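 active = inhibition above the mean inhibition across the screen plus 3 SD, cut at about 25% in these data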;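 note: inhibitors block binding of the rhodamine activity-based probe so polarization drops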
ATG4B confirm: confirmation of human ATG4B inhibitors | shares compounds with ATG4B inhibitor | ATG4B protease fluorescent substrate cleavage assay | inhibition, % at 8.33 µM | 320 tested, 92% active; in the data active = inhibition above about 39%
PLA2 ctr: inhibits human PLA2, flagging false ATG4B inhibitors | shares compounds with ATG4B inhibitor | purified PLA2, NBD-C6-HPC fluorescence, 45 min | inhibition, % at 8.33 µM | 1,600 tested, 66% active | AID 588402; in the data active = inhibition above about 50%
Numbers stand for hits; i = inactive; nt = not tested or not shown.

SMILES | DAGLB inh | PAFAH1B3 FP inh | PAFAH1B2 FP inh | ATG4B inhibitor | PAFAH2 FP inh | pPAFAH FP inh | PLA2 ctr | others
COCCn1c(=O)c2ccccc2c2ccccc2c1=O | i | i | i | i | i | i | nt
O=C(CN(c1cccc(C(F)(F)F)c1)S(=O)(=O)c1ccc(Cl)c([N+](=O)[O-])c1)NCc1ccccc1Cl | i | i | i | 54 | i | i | 53
CC#CC(=O)N1CCC(CCc2ccccc2)(C(=O)OCC)CC1 | i | i | i | 48.6 | i | i | i
CCOC(=O)c1oc2ccc(Br)cc2c1CSc1nnc(C)s1 | i | i | i | 64 | i | i | 67
Cc1ccc(-c2nnc(Nc3ccc(CC(N)=O)cc3)c3ccccc23)cc1S(N)(=O)=O | i | i | i | 88 | i | i | 89
Cn1c(C(=O)N2CCc3ccccc3C2)cc2oc3ccccc3c21 | i | i | i | 59 | i | i | 64
CN1CCc2nc3sc(C(=O)C45CC6CC(CC(C6)C4)C5)c(N)c3cc2C1 | i | i | i | 45 | i | i | i
O=C(/C=C/N1CCOCC1)c1cc2ccccc2o1 | i | i | i | 65 | i | i | i
Cc1c(NC(=O)c2ccccc2NC(=O)COc2ccccc2)cccc1C(=O)O | i | i | i | 40 | i | i | i
CCC(NC(=S)NCc1ccc(F)cc1)c1ccc(C(C)C)cc1 (stereo not drawn) | i | i | 29 | 54 | i | i | 77
ClC(Cl)(c1nnnn1-c1ccccc1)c1nnnn1-c1ccccc1 | i | i | i | i | i | i | nt
CCS(=O)(=O)N1CCCC(C(=O)NCCc2ccc(C)cc2)C1 (stereo not drawn) | i | i | i | i | i | i | nt
CCN(CC)c1ccc(/C=N/NC(=S)NCc2ccccc2)c(O)c1 | i | i | i | 49.2 | i | i | i
Cc1nc(NC(=O)c2ccccc2)sc1C1(C)CC(c2ccccc2F)=NO1 (stereo not drawn) | i | i | i | 45 | i | i | 64
CC(C)(C)c1cc(-c2csc(Nc3ccccc3)[n+]2Cc2ccc(C(=O)O)cc2)cc(C(C)(C)C)c1O | i | i | i | 45.8 | i | i | 55.9
O=C1c2ccccc2C(=O)N1c1nc(-c2cccs2)cs1 | i | i | i | 58.9 | i | i | 63.5
C[C@@]12CCC3[C@@](CCC4[C@@]3(C)CCC[C@@]4(C)C(=O)N3CCOCC3)(CC1=O)C2 (stereo partly drawn) | i | i | i | i | i | i | nt
O=C(NCc1ccc(Cl)cc1)c1ccccc1CCc1ccccc1 | i | i | i | 55 | i | i | 53
CCCCCCCCCCCCCCCC[N+](C)(C)CCN(Cc1ccc(OC)cc1)c1ncccn1 | i | i | i | 67 | i | 32 | 61
O=C(Cn1cccc1C(=O)c1ccccc1)NCCC1=CCCCC1 | i | i | i | 43 | i | i | i | ATG4B confirm=62
CN(C)C(=O)c1ccc(NC(=O)c2sccc2-c2ccccc2)cc1 | i | i | i | i | i | i | nt
CC1CCN(CCCNC(=O)c2nn(C)c3c2CS(=O)(=O)c2ccccc2-3)CC1 | i | i | i | i | i | i | nt
COc1ccccc1NS(=O)(=O)c1ccc(N/N=C(\C)C(C)C)c([N+](=O)[O-])c1 | i | i | i | i | i | i | nt
CC(=O)Nc1ccc2c(O)cc(S(=O)(=O)O)cc2c1 | i | i | i | i | i | nt | nt
Cc1cccc(C)c1NS(=O)(=O)c1ccc(NC(=O)c2ccc(Cl)c([N+](=O)[O-])c2)cc1 | i | i | i | 49 | i | i | i
SMILES | DAGLB inh | PAFAH1B3 FP inh | PAFAH1B2 FP inh | ATG4B inhibitor | PAFAH2 FP inh | pPAFAH FP inh | PLA2 ctr | others
Cc1cccc(N2C(=O)CN(Cc3sccc3C)C2=S)c1 | i | i | i | 88 | i | i | 92
CCOC(=O)CC1=C(C(=O)OCC)C(c2ccc(C)o2)C(C#N)=C(N)O1 (stereo not drawn) | i | i | i | i | i | i | nt
CCn1cc(S(=O)(=O)Nc2ccc(Cl)cc2F)cn1 | i | i | i | i | i | i | nt
O=C(N/N=C/c1ccc([N+](=O)[O-])o1)c1cc2c(ccc3ccccc32)o1 | i | i | i | i | i | nt | nt
Cc1cc(C)nc(SCC(=O)N/N=C\C(Br)=C\c2ccccc2)n1 | i | i | i | i | i | i | nt
Nc1nc(SCc2ccccn2)c2ncn(C3OC(CO)C(O)C3O)c2n1 (stereo not drawn) | i | i | i | i | i | nt | nt
N#CC(C#N)=C1C=C2C=C(N3CCCCC3)CCC2CC1 (stereo not drawn) | nt | nt | nt | i | nt | i | nt
NC(=O)c1ccc(NCC2COc3ccccc3O2)c([N+](=O)[O-])c1 (stereo not drawn) | i | i | i | 82 | i | i | 79
Nc1nn(-c2ccccc2)c(N)c1N=Nc1ccccc1F | i | i | i | 69.6 | i | i | 71.9
CCn1c(C(=O)N2CCc3ccccc3C2)cc2oc3ccccc3c21 | i | i | i | 43 | i | i | 72
COC(=O)c1ccc(CNC(=O)CCNC(=O)c2ccco2)cc1 | i | i | i | i | i | i | nt
Cc1ccc(/C=N/Nc2ccnc3cc(Cl)ccc23)c(C)c1 | i | i | i | 46 | i | i | i
CC1CCc2nc3ccc(S(=O)(=O)N4CCC(C(=O)NCc5ccccc5Cl)CC4)cc3c(C(=O)O)c2C1 (stereo not drawn) | i | i | i | 55 | i | i | 79
Cc1cccc2c1N(CCOc1ccc(C(C)(C)C)cc1)C(=O)C2=O | i | i | i | 57 | i | i | i | ATG4B confirm=52
O=C(CSc1nc2ccccc2c(=O)n1-c1ccc(Cl)cc1)N/N=C/C=C/c1ccccc1[N+](=O)[O-] | i | i | i | 53.6 | i | i | i | ATG4B confirm=72.0
COc1ccc(Cl)cc1-n1c(=S)sc2c(=O)[nH]c(SCC(=O)NCCC(C)C)nc21 | i | i | i | 41 | i | nt | i | ATG4B confirm=73
Cc1ccc(S(=O)(=O)c2cc(Nc3ccccc3)ccc2O)cc1 | i | i | i | i | i | i | nt
CCOc1ccccc1N1CCN(C(=S)Nc2ccc(S(=O)(=O)Nc3ncccn3)cc2)CC1 | i | i | i | i | i | i | nt
Cc1ccc(C(=O)O)cc1N=Cc1cc(Br)cc(Br)c1O | i | i | i | 44 | i | i | i | ATG4B confirm=59
O=C(NCCc1c[nH]c2ccccc12)C(=O)c1c[nH]c2ccccc12 | i | i | i | i | i | i | nt
O=C(COc1ccccc1)NS(=O)(=O)c1ccccc1 | i | i | i | i | i | i | nt
COc1cc(/C=C/CN2CCC(Oc3ccc(C(=O)N4CCCC4)cc3)CC2)ccc1O | i | i | i | 40 | i | nt | i
CCOC(=O)C1CCCN(C(=O)c2csc(-c3ccc4c(c3)CCO4)n2)C1 (stereo not drawn) | i | i | i | i | i | i | nt
